Results taken from PubChem BioAssay AID493073 (Broad Institute, 2011).
In all, about 1,200 compounds went through this assay and about 810 (68%) were called active. How the calls were made is not given here. So high a share suggests a set chosen from earlier hits. The list is a sample of the results. Entries with a potency or affinity are not part of this list.

Experiment: reducers of TRPM1 reporter luminescence, concentration series – cell-based, SK-MEL-5, cherry-picked, set 3, MITF inhibitor project, dose response (AID 493073)
Settings: SK-MEL-5 TRPM1 promoter luciferase, 24 h; series mostly up to 35 µM

outcome, inactive:
Oc1ccccc1/C=N/Nc1cccc2cccnc12
Cc1ccc2nc(Cc3ccc(N)cc3)oc2c1
CCOc1ccccc1NC(=O)C1C2CCC(O2)C1C(=O)O (stereo unspecified)
COc1ccc(-c2cc(-c3ccc(OC)c(OC)c3)n[nH]2)c(O)c1
COc1ccc(C(=O)NCC(=O)c2ccccc2)cc1
COc1ccc(C(=O)NCCSc2ccccc2C)cc1
COc1cccc(CNc2nc3ccccc3n2C)c1O
Cc1cc(C(F)(F)F)c2c(N)c(C(=O)Nc3cc(C)on3)sc2n1
Cc1cc(C)c2c(N)c(C(=O)N/N=C/c3ccccc3)sc2n1
CCc1cc(C=NC2CCCCC2)c(O)s1
Cc1ccccc1NCc1nc2ccccc2n1C
O=C(NCc1ccco1)c1ccc(COCC(F)(F)F)cc1
CN(C)c1ccc(/C=C/c2cccc[n+]2[O-])cc1
Cc1ccc(O)c(NC(=O)c2ccc3c(c2)C(=O)N(CC(C)C)C3=O)c1
Clc1nccnc1N/N=C/c1ccc(Br)cc1
N/C(=N\OC(=O)Cc1cccs1)c1ccccc1
COc1cccc(/C=N/NC(=O)c2cccs2)c1
O=C(NC1CCCCCC1)c1cc2ccccc2oc1=O
O=C(NC1CCCCC1)c1cc2cc(Br)ccc2o1
COc1cccc(-c2ccc3c(N)c(C(=O)NC4CC4)sc3n2)c1
N#C/C(C(=O)c1ccccc1)=C1/CCCCCN1
CCOc1ccc(N=C(C)C2=C(O)c3ccccc3C2=O)cc1
Cn1c(COc2ccccc2Br)nc2ccccc21
NC(=O)c1c(NC(=O)c2cccnc2)sc2c1CCCCC2
Cc1ccc(COc2ccc(C)nc2[N+](=O)[O-])cc1
CCOc1cc(/C=N/N=C(N)N)ccc1OCc1ccc(Cl)cc1
O=C(Nc1ccc(Cl)cc1)N1CC=CCC1
CC(C)(CO)NC(=O)c1ccc2nc(Cc3cccc(Cl)c3)oc2c1
Cc1ccc(C(=O)c2coc3ccc(O)c(Cl)c23)cc1
OCc1ccc(N=Nc2ccccc2)cc1
Cc1ccc(OCCCCN2CCCCC2)c(Br)c1
O=C(Cc1cccs1)NCc1ccc(Cl)cc1Cl
O=C(CCC(=O)c1ccc[nH]1)c1ccc(Cl)cc1
COc1nc(NC2CCCCC2)nc(NC(C)(C)C)n1
C#Cc1cccc(NC(=O)CSc2nnc(-c3ccc(C(F)(F)F)cn3)o2)c1
Cn1c(COc2ccccc2)nc2ccccc21
COc1ccc(NCc2nc3ccccc3n2C)cc1
COc1cc(CN2CCC(C(=O)NCCC(C)C)CC2)ccc1OCc1ccccc1
COc1ccc(C(=O)Nc2ccc3c(c2)OCCO3)cc1Br
COc1cccc(/C=C/C(=O)c2ccc3c(c2)OCCO3)c1OC
COc1ccc(N(CC(=O)NCC2CCCO2)S(=O)(=O)c2ccccc2)cc1OC (stereo unspecified)
CC(=O)Nc1cccc(-c2nnc(-c3ccccc3)o2)c1
O=C(CN1CCCCC1)Nc1scc2c1c(=O)oc1ccccc12
CCN(CC)CCNC(=O)C1CCN(S(=O)(=O)c2c(C)noc2/C=C/c2ccccc2F)CC1
Cc1cc(/C(N)=N/OC(=O)Nc2ccc(Cl)cc2)no1
Cc1cccc(NC(=O)c2cnn(-c3ccccc3)c2C)c1C
Cc1ccsc1C(=O)OCC(=O)Nc1sccc1C(N)=O
CCCCC(=O)N/C(N)=N/c1nc2ccccc2o1
O=C(NCC1CCCO1)c1cc(-c2ccc(Cl)cc2Cl)on1 (stereo unspecified)
Cc1cccc(-c2nc(C#N)c(NCc3ccco3)o2)c1
Cc1ccc(-c2nc(C#N)c(NCc3ccco3)o2)cc1
O=C(Nc1ccc2nn(-c3ccccc3)nc2c1)c1ccco1
CNc1oc(/C=C/c2cccc(OC)c2)nc1C#N
CC(C)C(=O)Nc1cccc(NC(=O)c2cc3ccccc3o2)c1
Cc1cc(Cl)ccc1NC(=O)c1ccc2c(c1)OCO2
N=c1n(CC(=O)c2ccc([N+](=O)[O-])cc2)c2ccccc2n1Cc1ccc(Cl)cc1
O=C1CN(c2ccccc2)C(=S)N1C(=O)c1ccc(Br)cc1
Cc1c(C=O)c2cc(OCc3ccccc3)ccc2n1C
CC1CCCC(C)N1CCCNC(=O)c1cc2c(s1)-c1ccccc1OC2 (stereo unspecified)
COc1ccccc1/C=C/C=N/NC(=O)c1cccs1
Cc1ccc(SCCSc2ncccn2)cc1
CC(C)(C)c1cc(NCCCn2ccnc2)n2ncc(-c3ccccc3)c2n1
Nc1c(-c2ccccc2)cnc2c(-c3ccccc3)cnn12
c1cc(CSc2nnc(-c3ccc4c(c3)OCO4)o2)ccn1
O=C(Nc1nc2ccccc2s1)c1ccccc1[N+](=O)[O-]
Cc1ccc(NC(=O)Nc2ccccc2)nc1
COc1cc(SC)ccc1C(=O)NCCOc1ccccc1Cl
Cc1cnn(C(=S)NCCc2ccccc2)c1
COc1ccc(C)c2sc(N(CCN(C)C)C(=O)/C=C/c3cccs3)nc12
CN(C)CCCN(C(=O)CCc1ccccc1)c1nc2ccc(Br)cc2s1
O=C(CSC(=S)N1CCCCC1)c1c(F)cccc1F
COc1ccc(CNC(=O)CN2C(=O)C3C4C=CC(C4)C3C2=O)cc1 (stereo unspecified)
COC(=O)c1c(C)[nH]c(/C=N/Nc2ccccc2)c1C
COc1cc(CN2CCC(C(N)=O)CC2)ccc1OCc1ccccc1
O=C(Nc1cc2c(cc1Cl)OCCO2)c1ccco1
CCOC(=O)c1sc(-c2ccccc2)cc1N
Cc1nn2c(N)c(-c3ccccc3)cnc2c1-c1ccccc1
CC(=O)Nc1cccc2c1Cc1ccccc1-2
CN(C)CCNC(=O)COc1ccc(C23CC4CC(CC(C4)C2)C3)cc1
Cc1ccc(-n2ncc3c(SCC(N)=O)ncnc32)cc1C
Cn1c(/C=C/c2ccc(Cl)cc2)nc2ccccc2c1=O
